# In PubChem BioAssay (NCATS):
# Results filed as inconclusive are left out. Activity calls are given as the source filed them. Calls come from the whole dose curve; as a rule, active = well fitted inhibition curve with a large enough effect; inconclusive = small, poorly fitted or top-dose-only effect; inactive = flat fitted curve, though single readings scatter.
# System: CRL-7250
# Experiment: Cytotoxic Profiling of Annotated Libraries Using Quantitative High-Throughput Screening (AID 1296008); note: nearly all actives have a fitted effect of over 60% in size
# Settings: Five cell lines viability, CellTiter-Glo ATP luminescence, 48-72 h; max response: active compounds read low
# Method in brief: (§1)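 Compounds were pin-transferred onto cells and incubated 48 or 72 hr at 37 degree Celsius, 95% humidity. CellTiter-Glo was added, plates sat 10 min at room temperature, then ATP-coupled luminescence was imaged as the viability read-out.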
# % is set by controls: 0 for no effect and ±100 for the full control effect; potency is the fitted concentration of half-maximal effect.
Compound,outcome,max response,Potency
Cc1ccnn1-c1ccc(C(=O)N2CCN(S(=O)(=O)c3ccc(Cl)c(C(F)(F)F)c3)CC2)cc1,inactive,,
Fc1ccc(N2CCCCC2)c(NC(=S)c2ccncc2)c1,,3.95% (inactive),
O=C(Cc1c(F)cccc1F)Nc1cc(OCc2ccc(Cl)cc2)ccn1,,3.56% (inactive),
CCN(c1cc(-c2ccc(CN3CCOCC3)cc2)cc(C(=O)NCc2c(C)cc(C)[nH]c2=O)c1C)C1CCOCC1,,-21.9% (inactive),
C/C=C(/C)C(=O)O[C@@H]1C[C@@H](OC(=O)CC(C)C)C2(C)C3C(=O)C=C(C)C2C3C1(C)C (stereo not given in full),,0.438% (inactive),
CCOc1cc(C(C)(C)C)ccc1C1=NC(C)(c2ccc(Cl)cc2)C(C)(c2ccc(Cl)cc2)N1C(=O)N1CCN(CCCS(C)(=O)=O)CC1 (stereo not given),,,5170 nM (active)
COc1ccc(S(=O)(=O)N2CCC[C@H]2C(=O)Nc2cc(C)cc(C)c2)cc1,,2.15% (inactive),
COc1cccc(-c2cc(F)ccc2C2Cc3nc(N)nc(C)c3C(=O)N2)n1 (stereo not given),,,146 nM (active)
CN(C)C(=O)Nc1cc(-c2ccccc2)ccc1N(C)C,,-26.2% (inactive),
COc1ccc(NC(=O)c2ccc(C(=N)N(C)C)cc2)c(C(=O)Nc2ccc(Cl)cn2)c1,,3.5% (inactive),
Nc1nccc(-c2c(-c3ccc(F)cc3)ncn2C2CCCCC2)n1,,-18.7% (inactive),
COc1cc(O)c2c(c1)/C=C/C[C@H](O)[C@H](O)C(=O)/C=C\C[C@H](C)OC2=O,,,16400 nM (active)
CC(C)c1cc(-c2ccc(F)c3ccccc23)nc(N)n1,,2.23% (inactive),
CNc1cccc(CCOc2ccc3c(c2)CN(CC(F)(F)F)C(=O)[C@H](CC(=O)O)C3)n1,,,82 nM (active)
OC[C@H]1O[C@@H](OC/C=C/c2ccc(O)cc2)[C@H](O)[C@@H](O)[C@@H]1O,,-28.9% (inactive),
Cn1ccc(NC(=O)c2cc(Oc3ccc(C(=O)N4CCC4)c(F)c3)c3c(c2)OC(C)(C)C3)n1,,3.93% (inactive),
COc1ccc2nc3n[nH]c(C)c3c(NCCOCCO)c2c1,,4.22% (inactive),
CC(=O)Nc1cccc(Nc2ncnc(N3CCC(OCc4ccc(OC(F)(F)F)cc4)CC3)n2)c1C,,,13000 nM (active)
C=C(C(=O)OC[C@H]1O[C@@H](OC(=O)/C=C/c2ccccc2)[C@H](O)[C@@H](O)[C@@H]1O)C(O)CO (stereo not given in full),,-9.26% (inactive),
COc1ccccc1C(=O)Nc1cc2c(cc1N1CCCC1)n(C)c(=O)n2C,,-29% (inactive),

Compound,outcome,max response,Potency
Clc1cccc(COc2cncc(N3CCNCC3)n2)c1,inactive,,
CCOc1cn(-c2ccc(F)cc2C)nc1C(=O)Nc1ccc(Oc2ccnc3cc(OC)c(OC)cc23)c(F)c1,,-25.1% (inactive),
O=C(Nc1ccccc1Br)NC1CCN(c2ccc(C(F)(F)F)cn2)C1 (stereo not given),inactive,,
C=CC(C)(O)CC/C=C(/C)COC(=O)C(C)C1CCC(C)(C=C)O1 (stereo not given),,-27% (inactive),
Cc1noc(C)c1-c1cc(O)cc(C(O)c2ccccc2)c1 (stereo not given),,,7310 nM (active)
COc1cccc(NCCC2(c3ccccc3)CC(C)(C)OC(C)(C)C2)c1,,-3.59% (inactive),
Cc1c(OCc2cccc(-c3ccc(C(=O)O)cc3)c2)cc2c(c1C)C(=O)C(C1CCCC1)C2 (stereo not given),,3.68% (inactive),
Cn1cc(-c2ccc(S(=O)(=O)n3ccc(/C=C/C(=O)Nc4ccccc4N)c3)cc2)cn1,,,9200 nM (active)
CC1(NC(=O)c2ccc(C#Cc3cccc(F)c3)cn2)COC1,,4.8% (inactive),
O=C(NCCN1CCC(n2c(=O)[nH]c3ccccc32)CC1)c1cc2cc(F)ccc2[nH]1,,4.31% (inactive),
CCN(Cc1cc(Nc2nc(C)cn3c(-c4cn[nH]c4)cnc23)sn1)C(C)(C)CO,,,73.1 nM (active)
NC(=O)CCCSc1nc(N)nc(-c2c(Cl)cc3c4c(cccc24)COC3)n1,,,1460 nM (active)
Cc1c(C(=O)Nc2ccc(N3CCC(N4CCOCC4)CC3)c(C#N)c2)cnn1-c1ccc(Cl)cc1,,,1160 nM (active)
CCN1CCC[C@@H]1CNC(=O)c1ccc2c(c1)NC(=O)c1cccc(C)c1S2,,2.08% (inactive),
O=C(CNC(=O)c1cccc(C(F)(F)F)c1)N[C@@H]1CCN(Cc2ccc(Cl)cc2)C1,,-11.8% (inactive),
CC(=O)NC(C)c1cnc(-c2cnc(Oc3ccc(OC(C)C)cc3)s2)s1 (stereo not given),,-17.1% (inactive),
O=C(NNc1nc2cc(F)ccc2n2cccc12)c1cnccn1,,,1300 nM (active)
C[C@@H](Nc1ncnc2[nH]c(-c3ccc(O)cc3)cc12)c1ccccc1,,-9.15% (inactive),
CC1=CC2/C=C(\C)CCC3OC(C)(C)OC3CCC(=O)C23C(=O)NC(CC(C)C)C3C1C (stereo not given),,4.29% (inactive),
CC1(CO)CC2C(O)C3=C(CC(C)(O)C2C1)C(=O)OC3 (stereo not given),,-1.99% (inactive),

# System: HaCat
# Experiment: as above
# Settings: Five cell lines viability, CellTiter-Glo ATP luminescence, 48-72 h; max response: active compounds read low
# Method in brief: as §1
Compound,Potency,max response
CCOc1cc(C(C)(C)C)ccc1C1=NC(C)(c2ccc(Cl)cc2)C(C)(c2ccc(Cl)cc2)N1C(=O)N1CCN(CCCS(C)(=O)=O)CC1 (stereo not given),20600 nM (active),
COc1cccc(-c2cc(F)ccc2C2Cc3nc(N)nc(C)c3C(=O)N2)n1 (stereo not given),46.1 nM (active),
CN(C)C(=O)Nc1cc(-c2ccccc2)ccc1N(C)C,,-16% (inactive)
COc1ccc(NC(=O)c2ccc(C(=N)N(C)C)cc2)c(C(=O)Nc2ccc(Cl)cn2)c1,,-16.4% (inactive)
COc1cc(O)c2c(c1)/C=C/C[C@H](O)[C@H](O)C(=O)/C=C\C[C@H](C)OC2=O,9200 nM (active),
CC(=O)Nc1cccc(Nc2ncnc(N3CCC(OCc4ccc(OC(F)(F)F)cc4)CC3)n2)c1C,,-26.7% (inactive)
C=CC(C)(O)CC/C=C(/C)COC(=O)C(C)C1CCC(C)(C=C)O1 (stereo not given),,3.72% (inactive)
Cc1noc(C)c1-c1cc(O)cc(C(O)c2ccccc2)c1 (stereo not given),,-28.1% (inactive)
Cc1c(OCc2cccc(-c3ccc(C(=O)O)cc3)c2)cc2c(c1C)C(=O)C(C1CCCC1)C2 (stereo not given),,-12% (inactive)
Cn1cc(-c2ccc(S(=O)(=O)n3ccc(/C=C/C(=O)Nc4ccccc4N)c3)cc2)cn1,,-149% (inactive)
CCN(Cc1cc(Nc2nc(C)cn3c(-c4cn[nH]c4)cnc23)sn1)C(C)(C)CO,1460 nM (active),
NC(=O)CCCSc1nc(N)nc(-c2c(Cl)cc3c4c(cccc24)COC3)n1,291 nM (active),
CC(=O)NC(C)c1cnc(-c2cnc(Oc3ccc(OC(C)C)cc3)s2)s1 (stereo not given),,2.34% (inactive)
O=C(NNc1nc2cc(F)ccc2n2cccc12)c1cnccn1,3260 nM (active),
C[C@@H](Nc1ncnc2[nH]c(-c3ccc(O)cc3)cc12)c1ccccc1,820 nM (active),
